Data taken from PubChem BioAssay.
The source made the active and inactive calls.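 The calls were made as follows, unless noted: active = inhibition above 20% together with a positive visual image hit; inconclusive = visual image hit but inhibition not above 20%; inactive = no visual image hit.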

Legend:
[1] = inhibitors of TNFa-induced NFkB p65 translocation, primary screen, imaging, HUVEC, MLSMR starter and 10KST1 sets (AID 438); conditions: HUVEC TNFa-induced p65 nuclear translocation; cell count: measured here: nuclei count (cytotoxicity indicator), at 2.08 µM; inhibition: at 2 µM, stronger effect = higher value, 0% TNFa-plus-vehicle, 100% no-TNFa wells;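 also: compound added about 3h40 before a 20 min TNFalpha stimulation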;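 as to inhibition: signal is the nuclear over cytoplasmic p65 intensity ratio per well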
[2] = reduction of polyQ htt aggregates in cells – imaging, exon1htt(103Q)mCFP cells, high-content imaging, primary screen (AID 483;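 active = visual image review flags a hit and inhibition of aggregation exceeds 20%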;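 also: compound exposure lasted 3 days before fixation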;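 as to nuclei count: percent of the per-plate median nuclei count of sample wells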); conditions: exon1htt(103Q)mCFP cell line, aggregate imaging, at 2 µM; inhibition of aggregation: stronger effect = higher value; nuclei count: measured here: cell count, toxicity
[3] = endothelial E-selectin expression blockers – imaging, HUVEC, immunofluorescence, MLSMR starter and 10KST1 sets, primary screen (AID 487;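 active = visually confirmed hit in the image check and inhibition above 20%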;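 as to inhibition: signal is fraction of cell area covered by stained E-selectin grains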;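 as to nuclei count: 100% = median nuclei count of all wells on the same plate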); conditions: HUVEC TNFalpha-induced E-selectin immunofluorescence imaging, at 2 µM; inhibition: stronger effect = higher value; nuclei count: measured here: cell number, toxicity
[4] = molecular target: Voltage-gated potassium channel subunit beta-2 (Rattus norvegicus) (UniProt P62483); assay: inhibitors of rat Kvbeta2 reductase activity – biochemical, NADPH fluorescence, primary screen (AID 622;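 active = fluorescence slope higher than the sample average by over 3 SD, cut at about -0.22 in these data, passing the limit was not always enough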;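 also: slope of raw intensity against log time taken from 70 to 1610 s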); conditions: recombinant KvBeta, 4-cyanobenzaldehyde reduction, at 10 µM, stronger effect = higher value
[5] = molecular target: Voltage-gated potassium channel subunit beta-2 (Rattus norvegicus) (UniProt P62483); assay: enhancers of rat Kvbeta2 NADPH turnover – biochemical, NADPH fluorescence, primary screen (AID 623;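 active = NADPH fluorescence slope more negative than the mean of all samples by about 3 SD, 99.7% confidence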;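 also: fluorescence intensity change per second fitted from 20 to 320 s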); conditions: Recombinant KvBeta, NADPH fluorescence decrease slope, 10 min; at 10 µM; stronger effect = lower value
[6] = molecular target: Alpha-2C adrenergic receptor (Homo sapiens) (UniProt P18825); assay: compounds altering alpha2C-coupled GIRK flux – cell-based, HEK293 alpha2C/GIRK1/2, thallium flux, primary screen (AID 624;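 active = fluorescence slope after compound addition differing from the mean of all screened samples at 99.7% confidence, in either direction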;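 also: slope of fluorescence ratio to pre-addition baseline per second over 15 to 24 s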); conditions: thallium flux BTC fluorescence, at 10 µM, actives lie on both sides
[7] = blockers of RIG-like receptor reporter activation – cell-based, Sendai virus stimulus, luciferase, 10K MLSCN set, TLR/RLR signaling modifier project, primary screen (AID 602276;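 active = inhibition at or above 50% at 10 µM; inactive = inhibition below 50%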;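 also: firefly luciferase from ISG56 promoter only with Renilla not read in this screen; 0% = Sendai virus plus DMSO and 100% = medium plus DMSO without virus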); conditions: HEK293 RL24 IRF3 luciferase reporter, at 10 µM, stronger effect = higher value
[8] = TLR3 IRF3 reporter activation blockers – cell-based, poly I:C stimulus, luciferase, 10K MLSCN set, primary screen (AID 602277;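 active = inhibition of the reporter signal at or above 50%; inactive = inhibition below 50%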); conditions: HEK293-TLR3 RL24 IRF3 luciferase reporter, at 10 µM, stronger effect = higher value

Sequence of Voltage-gated potassium channel subunit beta-2 (Rattus norvegicus) (P62483 whole entry, looked up): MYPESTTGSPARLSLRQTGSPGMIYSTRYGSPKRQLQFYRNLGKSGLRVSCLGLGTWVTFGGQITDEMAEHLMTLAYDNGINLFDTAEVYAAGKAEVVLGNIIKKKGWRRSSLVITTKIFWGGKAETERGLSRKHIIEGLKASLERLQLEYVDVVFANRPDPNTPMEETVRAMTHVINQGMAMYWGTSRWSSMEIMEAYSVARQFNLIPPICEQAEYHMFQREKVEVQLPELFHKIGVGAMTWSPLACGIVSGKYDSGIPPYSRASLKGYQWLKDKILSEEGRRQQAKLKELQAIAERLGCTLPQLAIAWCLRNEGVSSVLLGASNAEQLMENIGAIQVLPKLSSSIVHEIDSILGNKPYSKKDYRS
Sequence of Alpha-2C adrenergic receptor (Homo sapiens) (P18825 whole entry, looked up): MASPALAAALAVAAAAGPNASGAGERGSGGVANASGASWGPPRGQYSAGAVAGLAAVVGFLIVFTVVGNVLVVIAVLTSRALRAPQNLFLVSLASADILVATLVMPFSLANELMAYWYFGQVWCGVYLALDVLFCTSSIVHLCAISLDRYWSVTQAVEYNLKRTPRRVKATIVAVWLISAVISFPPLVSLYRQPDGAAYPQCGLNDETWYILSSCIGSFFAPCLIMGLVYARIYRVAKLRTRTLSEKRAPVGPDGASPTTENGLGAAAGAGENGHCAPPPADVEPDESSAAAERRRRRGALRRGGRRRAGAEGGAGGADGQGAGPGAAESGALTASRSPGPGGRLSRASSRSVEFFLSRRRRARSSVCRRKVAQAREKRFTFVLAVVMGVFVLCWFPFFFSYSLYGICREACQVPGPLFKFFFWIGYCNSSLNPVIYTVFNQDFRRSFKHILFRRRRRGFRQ

Row | Compound | cell count [1] | inhibition [1] | inhibition of aggregation [2] | nuclei count [2] [%] | inhibition [3] | nuclei count [3] [%] | fluorescence slope [4] | NADPH fluorescence slope [5] | slope [6] | inhibition [7] | inhibition [8]
1 | COc1ccc(-c2nn3c(-c4cccc(C)c4)nnc3s2)cc1OC | 525 | 10.3% (inactive) | -9.4% (inactive) | 100 | -9.3% (inactive) | 114 | -0.419 (inactive) | 1.9e-05 (inactive) | 0.00514 (inactive) | -18.2% (inactive) | -17.1% (inactive)
2 | O=C(NCc1ccccc1)C1CCCN1S(=O)(=O)c1cccc2cccnc12 (stereo not drawn) | 521 | -4.4% (inactive) | -7.9% (inactive) | 67.5 | -42.2% (inactive) | 111 | -0.561 (inactive) | 3.4e-05 (inactive) | 0.00702 (inactive) | 3.4% (inactive) | 34.5% (inactive)
3 | CC(C)OC(=O)CSc1nnc(-c2ccccn2)n1-c1ccccc1 | 306 | 1.6% (inactive) | -8.2% (inactive) | 102 | -11.2% (inactive) | 99.6 | -0.429 (inactive) | -7.9e-05 (inactive) | 0.00479 (inactive) | 4.23% (inactive) | 6.06% (inactive)
4 | CCCOc1ccc(N2C(=O)CC(SCCN)C2=O)cc1 (stereo not drawn) | 428 | -8.7% (inactive) | -9.8% (inactive) | 116 | -48.7% (inactive) | 116 | -0.4 (inactive) | -1.8e-05 (inactive) | 0.00441 (inactive) | -37.6% (inactive) | -77.1% (inactive)
5 | CCc1cccc(NC(=O)CCc2nc(-c3cccs3)no2)c1 | 681 | 11.3% (inactive) | -7.6% (inactive) | 106 | 7.6% (inactive) | 114 | -0.531 (inactive) | -2.7e-05 (inactive) | 0.00567 (inactive) | -5.35% (inactive) | 18.5% (inactive)
6 | Cn1c(SCC(=O)O)nnc1C1CCCCC1 | 396 | 1.6% (inactive) | -3.7% (inactive) | 99.2 | -65.8% (inactive) | 105 | -0.515 (inactive) | -8.3e-06 (inactive) | 0.0074 (inactive) | -46.6% (inactive) | -23.7% (inactive)
7 | Cc1nnc(NC(=O)CSc2cn(CCNC(=O)c3ccccc3)c3ccccc23)s1 | 651 | -9.6% (inactive) | 28.2% (inactive) | 70.8 | -12.7% (inactive) | 106 | -0.452 (inactive) | 5.8e-06 (inactive) | 0.00437 (inactive) | -1.29% (inactive) | -44.3% (inactive)
8 | O=C(Nc1ccc(S(=O)(=O)Nc2ccc(Cl)cc2)cc1)C1CCCO1 (stereo not drawn) | 629 | -6.5% (inactive) | 3.9% (inactive) | 104 | 7.3% (inactive) | 101 | -0.415 (inactive) | -4.8e-05 (inactive) | 0.0052 (inactive) | 14.5% (inactive) | -12.8% (inactive)
9 | CCOc1ccccc1C(=O)Nc1cc(=O)n(C)c(=O)n1C | 651 | -0.8% (inactive) | 6.8% (inactive) | 95.8 | 31% (inactive) | 98.4 | -0.416 (inactive) | -4.9e-05 (inactive) | 0.00585 (inactive) | 14.8% (inactive) | 39.7% (inactive)
10 | N#Cc1c(NC(NC(=O)c2ccco2)C(=O)c2ccccc2)sc2c1CCCC2 (stereo not drawn) | 415 | -6% (inactive) | -7.6% (inactive) | 118 | -31.6% (inactive) | 121 | -0.369 (inactive) | 9.4e-06 (inactive) | 0.00297 (inactive) | 5.59% (inactive) | 22.2% (inactive)
11 | O=C(NCC(c1cccnc1)N1CCN(c2ccccc2)CC1)c1ccc2c(c1)OCO2 (stereo not drawn) | 362 | -1.8% (inactive) | 25.6% (inactive) | 87.1 | 29.6% (inactive) | 83.3 | -0.619 (inactive) | -1.3e-05 (inactive) | 0.00563 (inactive) | 8.91% (inactive) | 16.3% (inactive)
12 | O=C(O)CC(NC(=O)c1ccccc1NC(=O)c1ccccc1)C(=O)O (stereo not drawn) | 284 | -0.3% (inactive) | 8.8% (inactive) | 111 | 22.6% (inactive) | 90 | -0.403 (inactive) | 1.9e-05 (inactive) | 0.00592 (inactive) | -6.91% (inactive) | -15.2% (inactive)
13 | CCCCOCCCNC(=O)c1cccs1 | 471 | 4.5% (inactive) | -4.3% (inactive) | 103 | -392% (inactive) | 139 | -0.443 (inactive) | -2.3e-05 (inactive) | 0.00349 (inactive) | 5.11% (inactive) | 25.1% (inactive)
14 | CCn1c(CSc2nc(C)cc(C)n2)nnc1SCC(=O)Nc1ccccc1 | 579 | 1.9% (inactive) | -15.5% (inactive) | 101 | -38.7% (inactive) | 142 | -0.436 (inactive) | -3.8e-05 (inactive) | 0.00615 (inactive) | -15.1% (inactive) | -10.7% (inactive)
15 | CC1=C(C(=O)OC(C)C)C(c2ccccn2)n2ncnc2N1 (stereo not drawn) | 751 | -0.6% (inactive) | -35.6% (inactive) | 79.5 | -75.2% (inactive) | 110 | -0.569 (inactive) | -3e-05 (inactive) | 0.00699 (inactive) | 0.999% (inactive) | 30.5% (inactive)
16 | COc1ccccc1N1CCN(C(=O)c2c(-c3c(Cl)cccc3Cl)noc2C)CC1 | 652 | -11.7% (inactive) | 3.7% (inactive) | 90.6 | -24.6% (inactive) | 110 | -0.377 (inactive) | -2.9e-05 (inactive) | 0.00504 (inactive) | 18.3% (inactive) | 38.3% (inactive)
17 | Cc1ccc(C)c(C(=O)CC2(O)C(=O)N(C)c3ccccc32)c1 (stereo not drawn) | 497 | 0.7% (inactive) | -18% (inactive) | 106 | -7% (inactive) | 122 | -0.45 (inactive) | -5.8e-05 (inactive) | 0.00346 (inactive) | 2.91% (inactive) | 33.7% (inactive)
18 | COc1ccc(C(CNC(=O)c2ccc(OCC3CCCO3)cc2)N2CCOCC2)cc1 (stereo not drawn) | 666 | 0.6% (inactive) | -1.9% (inactive) | 86.2 | 7.9% (inactive) | 112 | -0.49 (inactive) | -4e-05 (inactive) | 0.00447 (inactive) | 15.9% (inactive) | 20.4% (inactive)
19 | CCCCN(C)CCCNC(=O)CC1Oc2ccccc2NC1=O (stereo not drawn) | 585 | -2.7% (inactive) | 18.9% (inactive) | 104 | -11.7% (inactive) | 131 | -0.493 (inactive) | 1.6e-05 (inactive) | 0.00638 (inactive) | 13.8% (inactive) | 36.6% (inactive)
20 | O=C(/C=N/O)NCc1ccncc1 | 420 | 1.2% (inactive) | 0.7% (inactive) | 98.3 | 28.2% (inactive) | 88 | -0.606 (inactive) | -2.2e-05 (inactive) | 0.00648 (inactive) | 8.28% (inactive) | 11.3% (inactive)
21 | Cc1ccc(NC(=O)CN(C)S(=O)(=O)c2cccc3nsnc23)cc1Cl | 711 | -16.4% (inactive) | 7.2% (inactive) | 105 | -20.4% (inactive) | 115 | -0.333 (inactive) | -4.1e-05 (inactive) | 0.00467 (inactive) | -17.3% (inactive) | 100% (active)
22 | COc1ccc(/C(O)=C2/C(=O)C(=O)N(CCCN(C)C)C2c2ccc(Cl)cc2)cc1OC (stereo not drawn) | 332 | 4.5% (inactive) | -28.5% (inactive) | 122 | -11.6% (inactive) | 112 | -0.527 (inactive) | -3.6e-05 (inactive) | 0.00513 (inactive) | 12.7% (inactive) | 10.6% (inactive)
23 | Cc1ccc2nsnc2c1S(=O)(=O)N(Cc1cc2cccc(C)c2[nH]c1=O)CC1CCCO1 (stereo not drawn) | 641 | 2.6% (inactive) | 6.3% (inactive) | 108 | 42.1% (inactive) | 92.6 | -0.578 (inactive) | -6.5e-05 (inactive) | 0.00367 (inactive) | 32.9% (inactive) | 18.9% (inactive)
24 | CN(C(=O)COc1cc(=O)n(C)c2ccccc12)c1ccc(Br)cc1 | 389 | 71.5% (active) | 2.9% (inactive) | 104 | -178% (inactive) | 142 | -0.513 (inactive) | -1.3e-05 (inactive) | 0.00662 (inactive) | 6.78% (inactive) | 45.9% (inactive)
25 | Cc1ccc2oc(-c3ccccc3C(=O)O)cc(=O)c2c1 | 363 | 10.8% (inactive) | 2.4% (inactive) | 107 | -59.4% (inactive) | 125 | -0.627 (inactive) | -1.2e-05 (inactive) | 0.00399 (inactive) | 12.1% (inactive) | 5.36% (inactive)
26 | COC(=O)c1c(NC(=O)CSc2nnnn2C)sc(C)c1C | 446 | -0.5% (inactive) | -4.7% (inactive) | 95.6 | 30.9% (inactive) | 101 | -0.374 (inactive) | -3.1e-05 (inactive) | 0.00478 (inactive) | -19% (inactive) | -14.9% (inactive)
27 | CC(C)C(NC(=O)c1ccccc1NC(=O)c1ccco1)C(=O)O (stereo not drawn) | 368 | 1.7% (inactive) | -3.4% (inactive) | 103 | -32.6% (inactive) | 115 | -0.622 (inactive) | -3.3e-05 (inactive) | 0.00599 (inactive) | 19% (inactive) | 21.5% (inactive)
28 | O=C1CCCC2=C1C(c1cccc(Br)c1)n1nc(-c3ccco3)nc1N2 (stereo not drawn) | 568 | -1.5% (inactive) | -10.2% (inactive) | 100 | 11.1% (inactive) | 109 | -0.523 (inactive) | -2.2e-05 (inactive) | 0.00646 (inactive) | 9.76% (inactive) | 24.2% (inactive)
